# Tested on: EGFR
# Details: concentration: 1 μM,replicates: in singlicate; n = 1
# 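Note: KINOMEscan kinase panel screen.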
row,SMILES,%Inh
1,CNC(=O)c1ccccc1Nc1nc(Nc2cccc(CS(C)(=O)=O)c2)ncc1C.O=CO [GSK1520489],99%
2,O=C(Nc1n[nH]c2cc(-c3ccco3)ccc12)C1CC1 [SB-737447],9%
3,CSc1nccc(-c2c(-c3ccc(F)cc3)ncn2CCCN2CCOCC2)n1.Cl [SB-217146],0%
4,COc1cccc(CNC(=O)NC2CCN(c3ccnc(Nc4cc(OC)c(OC)c(OC)c4)n3)C2)c1 (stereo not shown) [GSK1379765],28%
5,Cn1cc(-c2cccc3c(N)c(C(N)=O)nnc23)cn1,22%
6,Cc1ccc(Nc2ccnc(Nc3ccc4c(c3)CS(=O)(=O)C4)n2)cc1O.Cl [GW579362],55%
7,CC(C(=O)NC1CCN(c2ccnc(Nc3ccc(F)cc3)n2)C1)c1ccc(Cl)cc1 (stereo not shown) [GSK1379713],28%
8,COc1cc2c(Nc3ccc(NC(=O)c4ccccc4)cc3)ncnc2cc1OCCCN1CCOCC1 [GSK301329],90%
9,N#Cc1cccc(C(=O)NC2CCN(c3ccnc(Nc4ccc(F)cc4)n3)C2)c1 (stereo not shown) [GSK1379708],14%
10,CN1CCN(CCCNc2nccc(-c3c(-c4ccc(F)cc4)nn4cc(C(N)=O)ccc34)n2)CC1 [GW622475],38%
11,O=C(Nc1cccc(C(F)(F)F)c1)c1cccc(Oc2ccc3nccn3n2)c1,13%
12,COC(=O)Nc1nc2cc(Oc3ccc(NC(=O)Nc4cc(C(F)(F)F)ccc4Cl)cc3)ccc2[nH]1.Cl [GW697465],42%
13,Cn1ccc2ncnc(Oc3ccc(NC(=O)Nc4ccnc(C(F)(F)F)c4)c(Cl)c3)c21,3%

# From article PMC5540273 (PLoS ONE, 2017)
